Our source for the composite z-score and z-score values is PubChem BioAssay.

Experiment [1] deals with PRMT1 (protein arginine N-methyltransferase 1). As to the kind of experiment: PRMT1 binders on small-molecule microarrays, primary screen, biochemical, small-molecule microarray, 635 nm fluorescence (AID 1088).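 Note: binding of Prmt1 protein to compounds spotted on small-molecule microarray slides.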 The following applies: small-molecule microarray binding, higher = more signal.
Experiment [2] in a line: yeast growth modulation, basal conditions, primary screen, YJM789 clinical isolate, OD600, 24 h (AID 1089).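 Note: growth of clinical yeast isolate S. cerevisiae YJM 789 seeded 1000 cells per well; test concentration not given here.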 The note with it: S. cerevisiae YJM789 growth, higher = more signal, called active from +8 up or from −8 down.
The nature of experiment [3]: fission yeast growth modulation, primary screen, strain 972, OD600, 24 h, no modulator (AID 1090).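 Note: basal condition with compound alone and no growth modifier present; test concentration not given here.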 The following applies: S. pombe 972 growth, higher = more signal, called active from +8 up or from −8 down.
Experiment [4] is described as follows: S. cerevisiae growth modulation with rapamycin, primary screen, strain BY4716, OD600, 96 h (AID 1091). Note: test concentration not given here. The note with it: higher = more signal, called active from +8 up or from −8 down.
The target in experiment [5] is Torsin-1A-interacting protein 2 (Homo sapiens) (UniProt Q8NFQ8). As to the kind of experiment: LULL1 binders on small-molecule microarray, primary screen, cell lysate, human LULL1 lysate, 635/667 nm fluorescence (AID 1092).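 Note: probe is lysate of COS7 cells overexpressing human LULL1; score merges per-feature 667 nm fluorescence with signal-to-noise.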 The note with it: hLULL1 lysate binding, 635 nm fluorescence, higher = more signal.
A short description of experiment [6]: E. coli growth modulation, two-sided OD650, primary screen, E. coli filamentation project, strain DRC41, 24 h (AID 1093).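 Note: MC1000 strain lacking acrAB efflux and sulA so SOS filamentation is blocked; test concentration not given here.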 The note with it: OD650, 24 h, higher = more signal, called active from +8 up or from −8 down.
The nature of experiment [7]: small-molecule microarray binders of probe aLefty2, primary screen, biochemical, biotinylated probe, 635/667 nm fluorescence (AID 1094).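 Note: score merges spot fluorescence near 667 nm with spot signal-to-noise ratio.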 The note with it: higher = more signal.
Experiment [8] concerns Noggin (protein binding on small-molecule microarray). As to the kind of experiment: Noggin binders on small-molecule microarray, primary screen, biochemical, 635/667 nm fluorescence (AID 1095).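 Note: score merges 667 nm feature fluorescence with signal to noise over triplicate slides.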 The following applies: 635 nm fluorescence, higher = more signal.
Experiment [9] concerns the target Neurogenic locus notch homolog protein 3 (Homo sapiens) (UniProt Q9UM47). Briefly: NOTCH3 binders on small-molecule microarray, primary screen, biochemical, 635/667 nm fluorescence (AID 1096). The note with it: NOTCH3 binding, 635 nm fluorescence, higher = more signal.
Experiment [10] is described as follows: small-molecule microarray binders of probe aEGFR, primary screen, biochemical, biotinylated probe, 635/667 nm fluorescence (AID 1097).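 Note: probe is a biotinylated anti-EGFR antibody binding compounds printed on slides; score combines fluorescence near 667 nm and signal to noise of each spot.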 The following applies: higher = more signal.

SMILES strings stand for the structures. Calls of active or inactive are those of the source.

Neurogenic locus notch homolog protein 3 (Homo sapiens), sequence (Q9UM47 whole entry, looked up): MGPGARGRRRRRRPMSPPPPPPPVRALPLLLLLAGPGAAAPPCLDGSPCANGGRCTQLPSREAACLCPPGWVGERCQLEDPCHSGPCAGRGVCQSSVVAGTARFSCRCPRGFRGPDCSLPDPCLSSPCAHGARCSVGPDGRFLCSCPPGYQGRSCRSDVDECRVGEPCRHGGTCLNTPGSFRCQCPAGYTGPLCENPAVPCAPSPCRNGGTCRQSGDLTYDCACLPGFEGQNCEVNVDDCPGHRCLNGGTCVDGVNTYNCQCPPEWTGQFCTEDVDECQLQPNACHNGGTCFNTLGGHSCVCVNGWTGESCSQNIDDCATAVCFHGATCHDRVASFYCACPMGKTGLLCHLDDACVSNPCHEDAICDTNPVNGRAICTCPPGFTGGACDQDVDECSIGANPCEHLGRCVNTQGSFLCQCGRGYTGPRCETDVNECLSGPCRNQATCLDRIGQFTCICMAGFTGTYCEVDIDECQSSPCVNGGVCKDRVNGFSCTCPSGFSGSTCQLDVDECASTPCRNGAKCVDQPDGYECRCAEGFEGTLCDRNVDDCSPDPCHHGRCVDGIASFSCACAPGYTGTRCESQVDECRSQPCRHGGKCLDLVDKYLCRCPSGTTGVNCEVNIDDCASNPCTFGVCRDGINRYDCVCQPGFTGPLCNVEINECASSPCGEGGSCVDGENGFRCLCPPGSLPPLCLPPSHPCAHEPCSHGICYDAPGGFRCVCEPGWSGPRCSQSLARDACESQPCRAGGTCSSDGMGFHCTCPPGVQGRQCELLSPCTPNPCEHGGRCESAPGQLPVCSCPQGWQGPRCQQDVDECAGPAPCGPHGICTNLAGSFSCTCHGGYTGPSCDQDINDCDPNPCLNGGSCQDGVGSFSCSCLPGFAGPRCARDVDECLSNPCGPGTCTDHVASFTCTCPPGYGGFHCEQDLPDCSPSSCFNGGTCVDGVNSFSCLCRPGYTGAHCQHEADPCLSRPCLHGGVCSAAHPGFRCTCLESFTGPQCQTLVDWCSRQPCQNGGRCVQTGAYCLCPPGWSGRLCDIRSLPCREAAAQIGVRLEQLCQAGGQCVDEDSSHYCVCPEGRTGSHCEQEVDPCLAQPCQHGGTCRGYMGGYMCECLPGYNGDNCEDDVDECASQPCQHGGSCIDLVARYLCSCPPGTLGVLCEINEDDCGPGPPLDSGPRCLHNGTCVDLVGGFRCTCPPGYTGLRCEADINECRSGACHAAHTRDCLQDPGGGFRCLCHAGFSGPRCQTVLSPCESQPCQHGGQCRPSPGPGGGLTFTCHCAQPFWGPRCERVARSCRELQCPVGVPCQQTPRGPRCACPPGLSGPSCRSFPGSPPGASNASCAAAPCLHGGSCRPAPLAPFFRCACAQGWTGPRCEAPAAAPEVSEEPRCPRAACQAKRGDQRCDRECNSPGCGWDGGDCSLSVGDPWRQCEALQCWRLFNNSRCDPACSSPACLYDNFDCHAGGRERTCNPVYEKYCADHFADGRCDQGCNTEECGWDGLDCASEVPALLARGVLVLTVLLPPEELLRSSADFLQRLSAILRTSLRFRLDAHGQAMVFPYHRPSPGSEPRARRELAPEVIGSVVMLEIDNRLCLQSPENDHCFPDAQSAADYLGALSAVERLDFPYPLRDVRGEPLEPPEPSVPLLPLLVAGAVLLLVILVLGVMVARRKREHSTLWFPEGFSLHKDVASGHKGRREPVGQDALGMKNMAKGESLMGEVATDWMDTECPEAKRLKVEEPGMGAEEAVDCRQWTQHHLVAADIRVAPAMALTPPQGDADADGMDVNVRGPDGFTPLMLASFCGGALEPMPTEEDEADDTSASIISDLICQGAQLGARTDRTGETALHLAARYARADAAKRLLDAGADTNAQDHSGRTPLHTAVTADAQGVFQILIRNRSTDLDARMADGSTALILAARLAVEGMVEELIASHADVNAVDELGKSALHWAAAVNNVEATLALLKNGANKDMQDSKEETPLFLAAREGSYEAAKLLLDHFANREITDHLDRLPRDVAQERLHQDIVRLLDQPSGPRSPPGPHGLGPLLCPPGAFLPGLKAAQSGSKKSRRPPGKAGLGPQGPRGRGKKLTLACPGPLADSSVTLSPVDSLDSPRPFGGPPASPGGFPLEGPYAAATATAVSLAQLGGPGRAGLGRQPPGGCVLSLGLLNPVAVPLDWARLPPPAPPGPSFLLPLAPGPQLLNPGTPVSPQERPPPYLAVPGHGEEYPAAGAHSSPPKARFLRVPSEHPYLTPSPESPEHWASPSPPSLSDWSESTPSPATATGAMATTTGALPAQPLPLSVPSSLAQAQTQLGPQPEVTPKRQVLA
Torsin-1A-interacting protein 2 (Homo sapiens), sequence (Q8NFQ8 whole entry, looked up): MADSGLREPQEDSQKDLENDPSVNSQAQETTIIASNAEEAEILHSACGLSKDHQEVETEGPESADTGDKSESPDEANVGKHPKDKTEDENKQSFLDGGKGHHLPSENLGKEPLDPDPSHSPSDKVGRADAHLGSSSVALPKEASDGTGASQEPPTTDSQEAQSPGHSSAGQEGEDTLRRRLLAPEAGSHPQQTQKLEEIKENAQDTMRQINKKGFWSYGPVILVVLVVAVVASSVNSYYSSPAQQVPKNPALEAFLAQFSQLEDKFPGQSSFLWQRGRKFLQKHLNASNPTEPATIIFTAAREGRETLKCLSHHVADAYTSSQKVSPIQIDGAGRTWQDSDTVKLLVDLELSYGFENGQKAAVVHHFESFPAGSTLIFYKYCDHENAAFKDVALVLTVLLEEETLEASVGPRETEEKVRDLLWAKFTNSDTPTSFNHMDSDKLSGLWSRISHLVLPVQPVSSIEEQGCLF

As to `Cc1cccc([C@H]2C[C@H]3C(Br)=C[C@@H]2C(=O)[C@]32CO2)c1`, the composite z-score was -0.373 in experiment [1]; -0.831 in experiment [5]; -0.0416 in [7]; -0.329 in [8]; -0.867 in experiment [9]; -0.626 in [10]. The z-score in experiment [2] is -0.749 (inactive); in experiment [3], -20.5 (active); in experiment [4], -1.2 (inactive); in experiment [6], 0.779 (inactive).
As for `CN(C)C(=O)[C@]1(CCS(=O)(=O)c2ccccc2)N=C(c2ccc(OCCCO)cc2)O[C@@H]1c1ccccc1`, the composite z-score in experiment [1] was 1.42; in experiment [5] it was 3.57; in [7], 0.0943; in experiment [8], 0.577; in experiment [9] it was 1.01; in experiment [10], 0.127. Moreover, the z-score in experiment [2] is -0.897 (inactive); in experiment [3], -0.804 (inactive); in [4], 4.54 (inactive); in experiment [6] it was 0.29 (inactive).
Take `CN1C(=O)C2C=CC(C(O)c3cc(C(F)(F)F)cc(C(F)(F)F)c3)N(NC(=O)OC(C)(C)C)C2C1=O` (stereo not given): the composite z-score in experiment [1] came to 1.56; in experiment [5] it was 3.61; in [7] it was 0.322; in experiment [8] it was 0.421; in experiment [9], 0.995; in experiment [10], 0.0169. Moreover, the z-score in experiment [2] is -0.403 (inactive); in experiment [3] it was -0.983 (inactive); in [4] it was -0.314 (inactive); in experiment [6], -0.0262 (inactive).
As for `C[C@@]12COC[C@]13C=C(Br)[C@H](C2)[C@@]1(CO1)C3=O`, the composite z-score in experiment [1] is -1.78; in experiment [5] it was -2.15; in [7] it was -0.207; in experiment [8], -0.508; in experiment [9], -0.233; in experiment [10] it was -0.178. The z-score was -0.0556 (inactive) in experiment [2], -2.25 (inactive) in experiment [3], -0.0407 (inactive) in experiment [4] and -0.768 (inactive) in experiment [6].
For `COC(=O)[C@@]1(Cc2ccc(OC)cc2)[C@H]2c3cc(C(=O)N4CCCC4)n(Cc4ccc(S(C)(=O)=O)cc4)c3C[C@H]2CN1C(=O)c1ccccc1`, the composite z-score in [1] was -0.42; in experiment [5], 3; in experiment [7], 0.205; in experiment [8], 0.419; in experiment [9] it was 1.02; in experiment [10], 0.297. Besides, the z-score in experiment [2] was -0.288 (inactive); in experiment [3], 0.868 (inactive); in experiment [4], 1.16 (inactive); in [6], -0.247 (inactive).
With `COc1ccc(C(O)C2C=CC3C(=O)N(c4ccccc4)C(=O)C3N2Nc2ccccc2F)cc1` (stereo not given), the composite z-score is 1.1 in experiment [1]; 3.46 in [5]; 0.183 in [7]; 0.164 in [8]; 0.842 in [9]; -0.0678 in [10]. In addition, the z-score in experiment [2] was -0.228 (inactive); in [3], 0.575 (inactive); in experiment [4], -0.246 (inactive); in experiment [6], 0.0902 (inactive).
Consider `COCC(=C=CC[C@@H](O)c1ccc(OCCO)cc1)CCO`, for which the composite z-score in experiment [1] was 0.271; in experiment [5] it was 1.73; in [7], -0.132; in experiment [8], 0.913; in experiment [9] it was 0.622; in [10] it was -0.125. The z-score in experiment [2] was 0.177 (inactive); in experiment [3] it was 0.0708 (inactive); in experiment [4] it was -0.18 (inactive); in experiment [6] it was 0.802 (inactive).
With `CC(C)CNC(=O)[C@@]1(C)c2ccccc2C(=O)N(Cc2cc(C(F)(F)F)cc(C(F)(F)F)c2)[C@H]1c1ccc(CO)cc1`, the composite z-score in experiment [1] was 1.3; in experiment [5], 1.16; in experiment [7], 0.0481; in experiment [8] it was -0.558; in experiment [9], -0.966; in experiment [10], -0.1. Moreover, the z-score is -0.721 (inactive) in [2], 0.4 (inactive) in experiment [3], -0.699 (inactive) in [4] and 0.497 (inactive) in experiment [6].
Turning to `COCCOC(=O)N1C(=O)[C@@]2(c3cc(C#CCC(C(=O)OC)C(=O)OC)ccc31)[C@H](C(=O)NC[C@H](O)c1ccccc1)[C@H]1C(=O)O[C@H](c3ccccc3)[C@H](c3ccccc3)N1[C@@H]2c1ccc(OCCO)cc1`, the composite z-score is 1.56 in experiment [1]; 2.08 in experiment [5]; -0.109 in experiment [7]; 1.69 in experiment [8]; 1.04 in experiment [9]; 0.0097 in experiment [10]. The z-score is 2.22 (inactive) in [2], 2.7 (inactive) in experiment [3], 7 (inactive) in experiment [4] and 0.6 (inactive) in experiment [6].
As to `CC(=O)N1CC(C(O)C2C=CC3C(=O)NC(=O)C3N2Nc2ccc(Cl)cc2Cl)c2ccccc21` (stereo not given), the composite z-score in experiment [1] is 0.825; in experiment [5], 2.74; in [7], 0.131; in [8], -0.575; in experiment [9] it was 0.91; in experiment [10] it was -0.0594. For the same compound, the z-score in experiment [2] was 1.14 (inactive); in experiment [3], 0.734 (inactive); in experiment [4] it was 1.81 (inactive); in experiment [6], -0.948 (inactive).
With `C[C@]1(C(=O)O)c2ccccc2C(=O)N(Cc2ccc(OC(F)(F)F)cc2)[C@H]1c1ccc(CO)cc1`, the composite z-score in experiment [1] was -0.0461; in experiment [5], 0.945; in experiment [7], 0.122; in experiment [8] it was -0.94; in experiment [9], -0.505; in experiment [10], -0.179. The z-score in experiment [2] was -0.691 (inactive); in [3] it was -0.767 (inactive); in experiment [4], -0.686 (inactive); in experiment [6], 0.402 (inactive).
`C[C@]1(C(=O)NCC(F)(F)F)c2ccccc2C(=O)N(Cc2ccccc2)[C@H]1c1ccc(CO)cc1`: the composite z-score in experiment [1] was -0.604; in [5], 1.57; in experiment [7], -0.0478; in [8] it was -1.45; in experiment [9], -1.21; in experiment [10] it was -0.162. Further, the z-score in experiment [2] is 0.724 (inactive); in [3] it was 0.645 (inactive); in [4], -0.0993 (inactive); in experiment [6] it was 0.855 (inactive).
Turning to `CC(C)C(CO)N1C(=O)[C@@H]2[C@H]3C(=O)OCC=C[C@H]3OC23C=CCN(C(C)(C)C)C(=O)[C@@H]13` (stereo not given in full), the composite z-score in [1] is -0.0274; in experiment [5], -0.963; in [7], -0.168; in experiment [8], -0.122; in experiment [9], -0.0022; in experiment [10] it was -0.144. The z-score was 0.027 (inactive) in experiment [2], 0.0191 (inactive) in [3], 0.754 (inactive) in [4] and -0.7 (inactive) in experiment [6].
As for `C=CCN1C(=O)[C@@]2(O[C@@H](CCO)[C@H]([Si](C)(C)c3ccc(OC)cc3)[C@H]2C)c2cc(N3CCOC3=O)ccc21`, the composite z-score in experiment [1] was 0.989; in experiment [5], 1.86; in experiment [7], -0.0755; in experiment [8] it was -0.355; in [9] it was 0.347; in [10], -0.134. The z-score was 1.53 (inactive) in [2], 0.885 (inactive) in experiment [3], 9.68 (active) in [4] and 0.976 (inactive) in experiment [6].
